# Experimental data: ChEMBL document CHEMBL2218924, “A broad activity screen in support of a chemogenomic map for kinase signalling research and drug discovery” (Biochem J, 2013)
# Columns and labels:
# [1] = biological target: T1, Tyrosine-protein kinase ITK/TSK (Homo sapiens) (UniProt Q08881); conditions: at 10 µM
# T1 sequence (whole entry): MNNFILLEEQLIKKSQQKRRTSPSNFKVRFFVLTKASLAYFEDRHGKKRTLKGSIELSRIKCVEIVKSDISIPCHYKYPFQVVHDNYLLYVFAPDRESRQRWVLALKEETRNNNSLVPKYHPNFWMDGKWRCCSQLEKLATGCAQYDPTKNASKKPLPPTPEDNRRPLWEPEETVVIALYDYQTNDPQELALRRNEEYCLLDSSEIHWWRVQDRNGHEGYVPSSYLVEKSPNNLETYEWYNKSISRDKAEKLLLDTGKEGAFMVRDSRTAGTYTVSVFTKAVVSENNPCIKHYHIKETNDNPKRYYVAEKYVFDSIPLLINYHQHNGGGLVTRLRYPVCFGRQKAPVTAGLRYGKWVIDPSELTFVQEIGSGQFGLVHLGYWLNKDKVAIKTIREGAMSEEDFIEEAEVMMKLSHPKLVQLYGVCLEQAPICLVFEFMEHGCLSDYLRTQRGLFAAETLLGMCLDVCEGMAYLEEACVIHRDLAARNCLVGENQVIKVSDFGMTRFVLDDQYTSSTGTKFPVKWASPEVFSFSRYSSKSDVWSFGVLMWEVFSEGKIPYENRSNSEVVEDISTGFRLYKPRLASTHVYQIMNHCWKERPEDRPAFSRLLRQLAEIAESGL
# [2] = biological target: Tyrosine-protein kinase JAK2 (Homo sapiens) (UniProt O60674); conditions: at 1 µM
# [3] = biological target: Tyrosine-protein kinase JAK2 (Homo sapiens) (UniProt O60674); conditions: at 10 µM
# [4] = biological target: T2, Tyrosine-protein kinase JAK3 (Homo sapiens) (UniProt P52333); conditions: at 1 µM
# T2 sequence (whole entry): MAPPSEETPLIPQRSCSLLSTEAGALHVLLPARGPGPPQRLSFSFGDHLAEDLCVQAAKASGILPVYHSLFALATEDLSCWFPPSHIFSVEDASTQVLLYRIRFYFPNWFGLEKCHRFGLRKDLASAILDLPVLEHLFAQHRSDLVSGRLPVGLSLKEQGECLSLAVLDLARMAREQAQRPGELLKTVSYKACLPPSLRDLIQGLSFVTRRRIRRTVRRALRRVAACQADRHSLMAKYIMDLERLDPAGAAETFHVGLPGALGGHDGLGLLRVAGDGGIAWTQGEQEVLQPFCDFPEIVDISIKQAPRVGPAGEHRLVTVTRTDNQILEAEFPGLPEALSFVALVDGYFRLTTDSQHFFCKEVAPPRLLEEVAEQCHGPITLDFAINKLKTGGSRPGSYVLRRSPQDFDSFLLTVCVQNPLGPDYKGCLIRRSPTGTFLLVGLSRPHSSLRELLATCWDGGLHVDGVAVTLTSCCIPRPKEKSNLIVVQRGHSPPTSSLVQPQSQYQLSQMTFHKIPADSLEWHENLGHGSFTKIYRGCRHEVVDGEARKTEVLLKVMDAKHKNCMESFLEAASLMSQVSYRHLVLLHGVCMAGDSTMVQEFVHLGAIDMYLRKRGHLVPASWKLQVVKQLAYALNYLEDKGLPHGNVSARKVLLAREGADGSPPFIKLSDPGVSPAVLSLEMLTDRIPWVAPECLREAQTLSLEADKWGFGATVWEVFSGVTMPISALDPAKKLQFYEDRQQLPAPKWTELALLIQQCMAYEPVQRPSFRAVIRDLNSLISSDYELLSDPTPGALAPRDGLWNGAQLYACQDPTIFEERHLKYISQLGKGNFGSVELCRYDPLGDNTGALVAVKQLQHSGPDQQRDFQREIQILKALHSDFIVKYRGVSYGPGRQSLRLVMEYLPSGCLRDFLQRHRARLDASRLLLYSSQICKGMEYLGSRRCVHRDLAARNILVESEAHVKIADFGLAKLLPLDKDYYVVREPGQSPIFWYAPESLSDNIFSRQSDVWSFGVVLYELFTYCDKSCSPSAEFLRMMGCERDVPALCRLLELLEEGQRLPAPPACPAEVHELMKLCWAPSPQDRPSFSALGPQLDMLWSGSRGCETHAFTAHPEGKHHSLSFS
# [5] = biological target: T2, Tyrosine-protein kinase JAK3 (Homo sapiens); conditions: at 10 µM
# [6] = biological target: Mitogen-activated protein kinase 8 (Homo sapiens) (UniProt P45983); conditions: at 1 µM
# [7] = biological target: Mitogen-activated protein kinase 8 (Homo sapiens) (UniProt P45983); conditions: at 10 µM
# [8] = biological target: Mitogen-activated protein kinase 9 (Homo sapiens) (UniProt P45984); conditions: at 1 µM
# [9] = biological target: Mitogen-activated protein kinase 9 (Homo sapiens) (UniProt P45984); conditions: at 10 µM
# [10] = biological target: Mitogen-activated protein kinase 10 (Homo sapiens) (UniProt P53779); conditions: at 1 µM
# [11] = biological target: Mitogen-activated protein kinase 10 (Homo sapiens) (UniProt P53779); conditions: at 10 µM
# [12] = biological target: Vascular endothelial growth factor receptor 2 (Homo sapiens) (UniProt P35968); conditions: at 1 µM
# [13] = biological target: Vascular endothelial growth factor receptor 2 (Homo sapiens) (UniProt P35968); conditions: at 10 µM
# [14] = biological target: LIM domain kinase 1 (Homo sapiens) (UniProt P53667); conditions: at 1 µM
# [15] = biological target: LIM domain kinase 1 (Homo sapiens) (UniProt P53667); conditions: at 10 µM
# [16] = biological target: T3, Serine/threonine-protein kinase STK11 (Homo sapiens) (UniProt Q15831); conditions: at 1 µM
# T3 sequence (whole entry): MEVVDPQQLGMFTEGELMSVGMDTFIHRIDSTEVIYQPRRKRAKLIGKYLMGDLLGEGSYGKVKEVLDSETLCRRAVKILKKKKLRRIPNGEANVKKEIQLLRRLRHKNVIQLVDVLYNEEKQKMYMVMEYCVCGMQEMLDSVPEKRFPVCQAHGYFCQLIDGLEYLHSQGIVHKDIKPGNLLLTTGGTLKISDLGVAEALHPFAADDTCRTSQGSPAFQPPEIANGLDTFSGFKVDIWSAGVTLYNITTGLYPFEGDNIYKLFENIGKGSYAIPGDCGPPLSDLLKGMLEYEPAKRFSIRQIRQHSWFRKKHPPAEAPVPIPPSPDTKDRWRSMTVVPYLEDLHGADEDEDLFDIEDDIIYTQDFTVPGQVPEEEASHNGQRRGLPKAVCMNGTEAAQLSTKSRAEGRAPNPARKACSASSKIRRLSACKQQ
# [17] = biological target: T3, Serine/threonine-protein kinase STK11 (Homo sapiens); conditions: at 10 µM
# [18] = biological target: Serine/threonine-protein kinase 10 (Homo sapiens) (UniProt O94804); conditions: at 1 µM
# [19] = biological target: Serine/threonine-protein kinase 10 (Homo sapiens) (UniProt O94804); conditions: at 10 µM
# [20] = biological target: Tyrosine-protein kinase Lck (Homo sapiens) (UniProt P06239); conditions: at 1 µM
# Sequence of Tyrosine-protein kinase JAK2 (Homo sapiens) (O60674 whole entry): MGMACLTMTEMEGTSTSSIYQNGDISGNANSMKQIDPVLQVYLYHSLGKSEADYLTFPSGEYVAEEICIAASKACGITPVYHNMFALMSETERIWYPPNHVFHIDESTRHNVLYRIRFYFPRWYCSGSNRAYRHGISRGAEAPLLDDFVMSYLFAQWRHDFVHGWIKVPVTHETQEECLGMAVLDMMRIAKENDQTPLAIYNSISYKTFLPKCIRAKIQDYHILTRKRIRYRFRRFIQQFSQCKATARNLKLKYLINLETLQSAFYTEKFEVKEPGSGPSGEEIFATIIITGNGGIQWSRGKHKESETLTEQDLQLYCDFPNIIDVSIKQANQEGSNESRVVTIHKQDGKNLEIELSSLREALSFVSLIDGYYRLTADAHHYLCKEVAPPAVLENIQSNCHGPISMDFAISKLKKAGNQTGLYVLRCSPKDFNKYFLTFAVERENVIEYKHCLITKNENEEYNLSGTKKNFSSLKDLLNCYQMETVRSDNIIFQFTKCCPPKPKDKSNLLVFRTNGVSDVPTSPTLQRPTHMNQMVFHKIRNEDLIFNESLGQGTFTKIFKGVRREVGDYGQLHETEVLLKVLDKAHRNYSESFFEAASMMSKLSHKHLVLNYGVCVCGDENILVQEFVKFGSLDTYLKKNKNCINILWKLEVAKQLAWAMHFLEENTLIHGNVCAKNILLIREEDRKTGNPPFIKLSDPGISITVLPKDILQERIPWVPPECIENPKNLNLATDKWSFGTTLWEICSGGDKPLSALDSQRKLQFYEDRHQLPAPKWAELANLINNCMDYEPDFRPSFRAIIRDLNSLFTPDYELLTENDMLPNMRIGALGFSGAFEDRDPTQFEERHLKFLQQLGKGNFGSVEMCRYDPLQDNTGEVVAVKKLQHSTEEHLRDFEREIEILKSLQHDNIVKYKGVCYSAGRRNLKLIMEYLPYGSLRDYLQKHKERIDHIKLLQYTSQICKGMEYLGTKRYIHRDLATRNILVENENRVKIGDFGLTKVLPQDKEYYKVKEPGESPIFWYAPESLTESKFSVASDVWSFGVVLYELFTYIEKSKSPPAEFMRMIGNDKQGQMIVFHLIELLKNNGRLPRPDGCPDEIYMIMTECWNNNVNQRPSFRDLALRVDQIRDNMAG
# Sequence of Mitogen-activated protein kinase 10 (Homo sapiens) (P53779 whole entry): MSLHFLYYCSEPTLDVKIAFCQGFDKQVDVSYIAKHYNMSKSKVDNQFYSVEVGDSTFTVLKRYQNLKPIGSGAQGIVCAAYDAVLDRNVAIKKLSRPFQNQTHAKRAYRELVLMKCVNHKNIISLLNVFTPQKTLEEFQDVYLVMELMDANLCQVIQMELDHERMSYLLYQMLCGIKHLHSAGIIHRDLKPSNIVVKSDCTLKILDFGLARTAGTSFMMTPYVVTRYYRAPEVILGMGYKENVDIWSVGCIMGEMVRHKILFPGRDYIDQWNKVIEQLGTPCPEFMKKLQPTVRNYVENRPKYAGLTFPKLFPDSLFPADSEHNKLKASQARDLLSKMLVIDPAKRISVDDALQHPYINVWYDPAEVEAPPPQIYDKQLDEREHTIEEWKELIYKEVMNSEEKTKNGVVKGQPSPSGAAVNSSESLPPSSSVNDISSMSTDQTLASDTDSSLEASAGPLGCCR
# Sequence of Mitogen-activated protein kinase 8 (Homo sapiens) (P45983 whole entry): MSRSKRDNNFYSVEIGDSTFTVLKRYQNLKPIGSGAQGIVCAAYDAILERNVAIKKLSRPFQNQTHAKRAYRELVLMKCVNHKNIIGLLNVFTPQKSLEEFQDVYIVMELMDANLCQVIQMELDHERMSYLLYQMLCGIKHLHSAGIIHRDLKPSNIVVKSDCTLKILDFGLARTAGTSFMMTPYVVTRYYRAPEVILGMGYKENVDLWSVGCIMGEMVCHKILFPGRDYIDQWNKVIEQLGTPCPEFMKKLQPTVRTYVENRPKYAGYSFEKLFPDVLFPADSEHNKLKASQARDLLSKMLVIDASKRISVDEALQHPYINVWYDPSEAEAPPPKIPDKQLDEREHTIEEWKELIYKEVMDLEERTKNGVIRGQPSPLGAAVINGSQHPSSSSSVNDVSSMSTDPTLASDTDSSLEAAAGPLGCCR
# Sequence of Vascular endothelial growth factor receptor 2 (Homo sapiens) (P35968 whole entry, the tested form may be a part): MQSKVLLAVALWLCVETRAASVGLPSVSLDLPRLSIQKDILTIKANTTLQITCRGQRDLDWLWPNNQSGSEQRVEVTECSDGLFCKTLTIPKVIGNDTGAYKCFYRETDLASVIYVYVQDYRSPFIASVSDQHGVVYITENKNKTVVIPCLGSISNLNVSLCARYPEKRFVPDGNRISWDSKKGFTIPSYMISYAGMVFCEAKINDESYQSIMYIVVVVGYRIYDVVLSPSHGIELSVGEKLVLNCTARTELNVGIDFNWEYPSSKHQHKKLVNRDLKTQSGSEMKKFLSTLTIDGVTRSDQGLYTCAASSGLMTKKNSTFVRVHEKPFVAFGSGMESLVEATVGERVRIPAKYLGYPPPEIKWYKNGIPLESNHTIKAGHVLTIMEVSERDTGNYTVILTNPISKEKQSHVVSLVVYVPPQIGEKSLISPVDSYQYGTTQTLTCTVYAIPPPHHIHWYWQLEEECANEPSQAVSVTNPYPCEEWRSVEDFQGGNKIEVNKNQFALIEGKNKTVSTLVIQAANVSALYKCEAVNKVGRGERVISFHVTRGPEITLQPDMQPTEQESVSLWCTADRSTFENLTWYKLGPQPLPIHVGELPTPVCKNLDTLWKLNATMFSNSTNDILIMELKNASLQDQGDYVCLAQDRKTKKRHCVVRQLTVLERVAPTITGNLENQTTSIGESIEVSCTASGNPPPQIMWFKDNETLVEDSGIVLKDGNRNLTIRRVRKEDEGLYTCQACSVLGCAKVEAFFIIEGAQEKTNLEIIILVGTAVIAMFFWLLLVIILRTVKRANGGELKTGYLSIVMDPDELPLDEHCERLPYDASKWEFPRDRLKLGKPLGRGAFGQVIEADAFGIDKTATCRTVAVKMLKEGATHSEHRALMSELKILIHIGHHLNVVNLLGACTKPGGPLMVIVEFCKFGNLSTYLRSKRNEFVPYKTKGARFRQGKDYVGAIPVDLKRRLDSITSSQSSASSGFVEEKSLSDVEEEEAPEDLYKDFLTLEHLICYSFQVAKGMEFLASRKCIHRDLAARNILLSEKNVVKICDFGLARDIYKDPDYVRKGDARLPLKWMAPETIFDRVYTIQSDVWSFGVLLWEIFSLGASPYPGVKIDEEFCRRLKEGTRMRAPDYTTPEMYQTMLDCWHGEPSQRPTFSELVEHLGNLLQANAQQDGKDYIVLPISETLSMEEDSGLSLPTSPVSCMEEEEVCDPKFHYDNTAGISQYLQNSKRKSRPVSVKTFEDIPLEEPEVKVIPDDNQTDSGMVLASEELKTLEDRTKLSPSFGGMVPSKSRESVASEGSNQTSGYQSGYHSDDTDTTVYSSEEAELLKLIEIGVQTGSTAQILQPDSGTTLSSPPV
# Sequence of Mitogen-activated protein kinase 9 (Homo sapiens) (P45984 whole entry, looked up): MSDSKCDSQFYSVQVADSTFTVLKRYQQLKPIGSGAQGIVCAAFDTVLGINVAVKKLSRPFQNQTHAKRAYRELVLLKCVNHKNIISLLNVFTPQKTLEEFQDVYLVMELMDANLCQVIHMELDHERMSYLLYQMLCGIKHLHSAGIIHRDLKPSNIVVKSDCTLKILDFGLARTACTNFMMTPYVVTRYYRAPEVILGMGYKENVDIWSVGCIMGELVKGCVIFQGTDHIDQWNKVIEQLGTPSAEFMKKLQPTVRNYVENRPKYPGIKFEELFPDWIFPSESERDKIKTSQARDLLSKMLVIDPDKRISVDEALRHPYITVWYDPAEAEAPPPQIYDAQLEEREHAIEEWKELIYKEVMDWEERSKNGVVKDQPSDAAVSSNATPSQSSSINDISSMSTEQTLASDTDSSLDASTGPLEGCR
# Sequence of Serine/threonine-protein kinase 10 (Homo sapiens) (O94804 whole entry, looked up): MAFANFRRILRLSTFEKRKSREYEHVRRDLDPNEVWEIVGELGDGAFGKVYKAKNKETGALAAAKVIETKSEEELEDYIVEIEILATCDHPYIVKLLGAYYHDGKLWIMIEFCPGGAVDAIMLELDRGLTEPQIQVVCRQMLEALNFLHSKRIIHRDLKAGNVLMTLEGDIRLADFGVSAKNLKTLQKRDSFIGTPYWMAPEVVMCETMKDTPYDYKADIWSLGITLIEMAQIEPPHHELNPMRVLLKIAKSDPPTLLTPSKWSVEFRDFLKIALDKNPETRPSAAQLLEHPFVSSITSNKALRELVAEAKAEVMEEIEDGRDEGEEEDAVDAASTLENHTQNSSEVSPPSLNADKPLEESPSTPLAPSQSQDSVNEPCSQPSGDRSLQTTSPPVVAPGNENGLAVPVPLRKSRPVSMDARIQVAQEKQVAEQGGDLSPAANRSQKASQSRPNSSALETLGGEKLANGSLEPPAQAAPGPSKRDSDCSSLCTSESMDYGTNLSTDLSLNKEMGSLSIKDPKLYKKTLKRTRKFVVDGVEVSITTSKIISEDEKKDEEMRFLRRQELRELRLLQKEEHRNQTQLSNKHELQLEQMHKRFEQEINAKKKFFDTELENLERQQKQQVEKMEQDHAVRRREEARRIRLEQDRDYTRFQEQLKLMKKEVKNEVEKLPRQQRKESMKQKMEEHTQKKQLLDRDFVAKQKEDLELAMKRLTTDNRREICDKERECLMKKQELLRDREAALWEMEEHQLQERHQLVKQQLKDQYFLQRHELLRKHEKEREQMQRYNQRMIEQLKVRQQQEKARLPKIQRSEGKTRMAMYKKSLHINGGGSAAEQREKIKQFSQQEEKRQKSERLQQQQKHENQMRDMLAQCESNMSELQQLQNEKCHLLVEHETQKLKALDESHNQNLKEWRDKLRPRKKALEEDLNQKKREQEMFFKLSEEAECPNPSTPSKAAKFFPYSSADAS
Compound,residual activity [1] [%],residual activity [2] [%],residual activity [3] [%],residual activity [4] [%],residual activity [5] [%],residual activity [6] [%],residual activity [7] [%],residual activity [8] [%],residual activity [9] [%],residual activity [10] [%],residual activity [11] [%],residual activity [12] [%],residual activity [13] [%],residual activity [14] [%],residual activity [15] [%],residual activity [16] [%],residual activity [17] [%],residual activity [18] [%],residual activity [19] [%],residual activity [20] [%]
Nc1nc(Nc2ccc(S(N)(=O)=O)cc2)nn1C(=S)Nc1c(F)cccc1F,3,2,0,0,2,88,84,71,19,35,3,0,0,5,2,87,41,0,0,4
Cc1nc(-c2ccccc2)c(-c2ccncc2)o1,101,113,115,97,114,107,94,88,57,63,19,95,78,106,86,111,100,119,105,92
COc1cc2ncnc(Nc3ccc(O)c(Br)c3)c2cc1OC,71,102,55,93,57,96,54,99,78,51,13,30,4,78,49,106,97,17,8,27
Nc1ccc2ncnc(NCCc3ccc(Oc4ccccc4)cc3)c2c1,94,107,149,97,124,88,101,93,105,97,80,79,53,106,80,105,94,92,75,76
Cn1cnc2cc3c(Nc4cccc(Br)c4)ncnc3cc21,87,111,99,102,108,98,77,112,94,54,9,49,19,105,57,101,99,31,10,42
CCOc1cc2ncnc(Nc3cccc(Br)c3)c2cc1OCC,85,118,88,105,87,99,77,105,96,43,11,54,13,107,49,98,94,23,10,39
CC[n+]1c(/C=C/N(C)c2ccccc2)n(-c2ccccc2)c2ccc(-c3nc4ccccc4s3)cc21,92,121,150,118,149,119,95,113,102,91,93,109,87,124,96,98,104,107,92,133
